Data published in PubChem BioAssay.
The source made the active and inactive calls. Unless noted, the rule behind the calls is not given here.

Columns and labels:
[1] = HepG2 liver cancer cell viability effects, profiling panel, resazurin fluorescence, 24 h, PK04 Diversity Set (AID 1172); settings: higher = more signal; note: test concentration not given here
[2] = basal S. cerevisiae growth modulation, no modifier, primary screen, OD600, strain BY4716, 24 h, basal condition (AID 1173); settings: OD600, 24 h, higher = more signal, called active from +8 up or from −8 down
[3] = MM1S myeloma cell viability, profiling panel, resazurin fluorescence, basal, 24 h, PK04 Diversity Set (AID 1174); settings: higher = more signal, called active from +8 up or from −8 down;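 note: MM1S multiple myeloma cell line; test concentration not given here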
[4] = molecular target: Dihydroorotate dehydrogenase (quinone), mitochondrial (Plasmodium falciparum (isolate 3D7)) (UniProt Q08210); assay: PfDHODH enzyme inhibitors, primary screen, biochemical, C-terminal His tag, absorbance 600 nm (AID 1175); settings: DCIP absorbance 600 nm, higher = more signal, called active from +8 up or from −8 down;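 note: recombinant parasite enzyme with a five histidine tag at its C terminus; test concentration not given here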
Chain of Dihydroorotate dehydrogenase (quinone), mitochondrial (Plasmodium falciparum (isolate 3D7)) (Q08210 whole entry, looked up): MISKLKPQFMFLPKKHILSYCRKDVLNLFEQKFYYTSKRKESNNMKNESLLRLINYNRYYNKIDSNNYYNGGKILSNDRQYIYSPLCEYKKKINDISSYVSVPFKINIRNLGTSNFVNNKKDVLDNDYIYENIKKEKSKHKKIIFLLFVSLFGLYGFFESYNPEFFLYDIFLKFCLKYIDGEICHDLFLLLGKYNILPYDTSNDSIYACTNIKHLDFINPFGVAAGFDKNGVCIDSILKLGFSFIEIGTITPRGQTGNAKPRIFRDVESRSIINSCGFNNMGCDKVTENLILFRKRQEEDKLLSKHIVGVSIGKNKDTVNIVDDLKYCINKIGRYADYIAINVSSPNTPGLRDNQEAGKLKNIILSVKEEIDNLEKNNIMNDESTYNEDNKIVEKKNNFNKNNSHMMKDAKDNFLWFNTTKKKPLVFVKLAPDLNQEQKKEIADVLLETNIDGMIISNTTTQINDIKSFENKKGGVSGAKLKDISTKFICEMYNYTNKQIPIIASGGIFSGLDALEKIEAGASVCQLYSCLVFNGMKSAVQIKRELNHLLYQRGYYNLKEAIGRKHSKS

[5] = P. aeruginosa biofilm formation inhibitors, primary screen, strain PAO1, LB-PBS medium, absorbance 600 nm (AID 1176); note: test concentration not given here; settings: P. aeruginosa PAO1 growth/biofilm, A600, 12 h; higher = more signal
[6] = S. cerevisiae RM11-1a growth modifiers, primary screen, strain RM11-1a, OD600, basal, 24 h (AID 1177); settings: OD600, 24 h, higher = more signal, called active from +8 up or from −8 down;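 note: cultures grown under basal conditions with no added stressor; test concentration not given here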
[7] = E. coli acrAB mutant growth effects, primary screen, E. coli filamentation inducers, strain DRC39, OD650, 24 h (AID 1178); settings: higher = more signal, called active from +8 up or from −8 down;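 note: growth measured as culture turbidity by optical density at 650 nm; test concentration not given here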
[8] = E. coli acrAB mutant growth effects, primary screen, E. coli filamentation inducers, strain DRC39, OD650, 48 h (AID 1179);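 note: screen aims at cell division blockers that make cells filament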; settings: E. coli DRC39 delta-acrAB growth, higher = more signal, called active from +8 up or from −8 down
[9] = RPMI8226 myeloma cell viability, profiling panel, resazurin fluorescence, basal, 24 h, PK04 Diversity Set (AID 1180); settings: higher = more signal;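 note: RPMI8826 multiple myeloma cell line at 5000 cells per well; test concentration not given here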
[10] = molecular target: E3 ubiquitin-protein ligase XIAP (Homo sapiens) (UniProt P98170); assay: XIAP binders, primary screen, biophysical, small-molecule microarray, fluorescence 635 nm (AID 1181); settings: small-molecule microarray binding, higher = more signal;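 note: score merges 667 nm emission and signal to noise over triplicate slides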
Chain of E3 ubiquitin-protein ligase XIAP (Homo sapiens) (P98170 whole entry, looked up): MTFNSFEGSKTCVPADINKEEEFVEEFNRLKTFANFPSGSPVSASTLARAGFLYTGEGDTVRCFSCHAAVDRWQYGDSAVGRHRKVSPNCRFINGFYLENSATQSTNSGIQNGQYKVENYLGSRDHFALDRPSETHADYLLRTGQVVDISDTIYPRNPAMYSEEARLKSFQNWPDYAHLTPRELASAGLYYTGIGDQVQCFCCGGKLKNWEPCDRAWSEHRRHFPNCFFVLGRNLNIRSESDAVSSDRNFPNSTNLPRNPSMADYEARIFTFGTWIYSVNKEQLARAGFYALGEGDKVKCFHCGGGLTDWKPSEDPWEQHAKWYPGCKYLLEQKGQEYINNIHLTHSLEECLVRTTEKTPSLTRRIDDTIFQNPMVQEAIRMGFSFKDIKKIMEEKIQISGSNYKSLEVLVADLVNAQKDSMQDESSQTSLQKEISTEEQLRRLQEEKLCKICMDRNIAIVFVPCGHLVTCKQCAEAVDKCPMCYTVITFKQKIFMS

Structure (SMILES)	z-score [1]	z-score [2]	z-score [3]	composite z-score [4]	z-score [5]	z-score [6]	z-score [7]	z-score [8]	z-score [9]	composite z-score [10]
C=CC[C@@H]1C=C[C@H](ON=C[C@@H](NS(=O)(=O)c2ccc(C)cc2)[C@H](C)C=CCC(=O)OC)[C@@H](CO)O1	-0.71	0.071 (inactive)	-0.681 (inactive)	-0.383 (inactive)	0.0525 (inactive)	-0.0257 (inactive)	-0.251 (inactive)	0.119 (inactive)	-0.422	-0.231
CO[C@@H]1C=CCC(=O)N[C@@H](C)C(=O)OC[C@@H](OC)[C@H](C)C=CCC(=O)OC[C@H]1C	-0.103	-0.615 (inactive)	0.697 (inactive)	-0.765 (inactive)	-0.507 (inactive)	-0.718 (inactive)	0.267 (inactive)	-0.42 (inactive)	0.103	-0.169
O=C1C=C[C@@H](O)[C@@H]2[C@@H]3C(=O)N(Cc4ccc5c(c4)OCO5)C(=O)[C@@H]3CC[C@@H]12	-0.557	0.516 (inactive)	0.966 (inactive)	0.0627 (inactive)	0.0122 (inactive)	-0.129 (inactive)	0.207 (inactive)	-0.173 (inactive)	0.422	-0.0233
C[C@H]1CC[C@H]2C(=O)OC(COc3ccc(C(C)(C)C)cc3)CN2[C@@H]1c1ccc(Br)cc1 (stereo not given in full)	0.272	-4.88 (inactive)	0.283 (inactive)	-0.673 (inactive)	1.18 (inactive)	-0.249 (inactive)	1.22 (inactive)	0.662 (inactive)	-0.317	-0.173
CC(=O)OC[C@H]1O[C@H](CC=NOC(C)CN2CCCCc3nc(C)c(C)cc32)C=C[C@@H]1OC(C)=O (stereo not given in full)	0.351	0.515 (inactive)	0.535 (inactive)	-0.582 (inactive)	-0.266 (inactive)	0.575 (inactive)	0.132 (inactive)	-0.269 (inactive)	0.46	0.23
CCOC(=O)CCN1C(=O)[C@H]2[C@H]3[C@H](O)[C@H](O)CC(=O)[C@@H]3CC[C@H]2C1=O	1.09	-0.375 (inactive)	0.344 (inactive)	0.462 (inactive)	-0.708 (inactive)	-0.405 (inactive)	-0.512 (inactive)	-0.897 (inactive)	0.651	0.0408
CCCNC(=O)OC[C@H]1O[C@H](CCON=C2c3cc(OC)ccc3O[C@H](c3cccc(OC)c3)[C@H]2O)C=C[C@@H]1Oc1ccc(OC)cc1	-0.286	0.668 (inactive)	-0.801 (inactive)	0.159 (inactive)	0.724 (inactive)	0.391 (inactive)	0.885 (inactive)	-0.034 (inactive)	-0.384	0.02
CO[C@H]1C[C@@H]2C[C@H](O)CC(CC(=O)O[C@@H](C=CCC(C)C)C[C@@H]3CC[C@H](C)[C@@H](C1)O3)O2	-0.37	-1.47 (inactive)	-0.0942 (inactive)	-0.928 (inactive)	-0.139 (inactive)	-1.65 (inactive)	-0.033 (inactive)	-0.394 (inactive)	-0.384	0.0256
C[C@H]1C=CCC(=O)OC[C@H](C)C(=O)N2CCC[C@H]2C(=O)OC1	0.976	-0.18 (inactive)	-0.0106 (inactive)	-0.441 (inactive)	-0.455 (inactive)	0.73 (inactive)	0.0678 (inactive)	0.205 (inactive)	0.818	-0.102
O=C1[C@H]2[C@H]3[C@H](O)[C@H](O)CC(=NOCc4ccccc4)[C@H]3CC[C@H]2C(=O)N1C1CCCCC1	-0.483	-0.149 (inactive)	-0.99 (inactive)	0.0894 (inactive)	0.377 (inactive)	-0.373 (inactive)	-0.157 (inactive)	-0.414 (inactive)	-1.83	0.237
COc1ccc2c(c1)O[C@@H](c1cccc(C(F)(F)F)c1)[C@H](O)C2=O	0.669	-14.3 (active)	-0.104 (inactive)	-0.445 (inactive)	0.699 (inactive)	-1.04 (inactive)	1.23 (inactive)	1.34 (inactive)	0.8	0.0223
CC(CCC(=O)OC[C@H]1O[C@H](C#Cc2ccccc2)C=C[C@@H]1Oc1ccc(C)cc1)=NO[C@H](C)c1cn([C@@H]2COC[C@H]2O)nn1	-0.458	-0.174 (inactive)	-1.7 (inactive)	-2.12 (inactive)	1.12 (inactive)	-2.02 (inactive)	-0.698 (inactive)	-0.651 (inactive)	-0.474	-0.0793
COc1ccc(-c2cnnc(CCCn3ccnc3-c3ccccc3)n2)cc1	-1.18	-0.72 (inactive)	-0.891 (inactive)	0.552 (inactive)	1.17 (inactive)	-0.252 (inactive)	-0.867 (inactive)	-0.634 (inactive)	-1.38	-0.0143
COC(=O)C1=C(C)N(Cc2ccccc2)C2=C3C(=O)OCC[C@@H]3[C@@](O)(C(=O)OC)C(=O)N2[C@@H]1c1ccccc1	1.11	-0.319 (inactive)	-1.3 (inactive)	0.524 (inactive)	-0.458 (inactive)	0.681 (inactive)	0.933 (inactive)	0.575 (inactive)	-0.0018	-0.0931
CC(CCN1CCc2nc(-c3ccccc3)c(-c3ccccc3)cc2C1)=NO[C@@H](C)c1cc(-c2c(C)cc(C)cc2C)no1	-0.377	-1.7 (inactive)	0.553 (inactive)	-2.15 (inactive)	-0.634 (inactive)	-0.482 (inactive)	-1.04 (inactive)	-1.01 (inactive)	0.812	-0.209
CCOC(=O)CCN1C(=O)[C@H]2[C@H]3[C@H](O)[C@H](O)CC(=NO[C@@H]4O[C@H](CO)[C@@H](O)[C@H](O)[C@H]4O)[C@H]3CC[C@H]2C1=O	-0.228	0.87 (inactive)	-0.433 (inactive)	0.29 (inactive)	-0.483 (inactive)	-0.402 (inactive)	-0.739 (inactive)	-0.0907 (inactive)	-0.162	0.106
O=C1[C@H]2CCn3c(=O)n(Cc4cc5c(cc4Cl)OCO5)c(=O)n3[C@H]2[C@H](O)[C@@H]2O[C@H]12	-0.581	-0.0756 (inactive)	-1.3 (inactive)	-0.877 (inactive)	-0.838 (inactive)	0.533 (inactive)	0.552 (inactive)	0.669 (inactive)	-1.3	-0.146
CCOC(=O)CCN1C(=O)[C@H]2[C@H]3[C@H](O)[C@H](O)CC(=NOCC(C)C)[C@@H]3CC[C@H]2C1=O	-0.452	-0.824 (inactive)	-0.665 (inactive)	-0.449 (inactive)	0.377 (inactive)	-0.992 (inactive)	-0.268 (inactive)	-0.321 (inactive)	-0.889	0.0819
CO[C@H]1COC(=O)CC=C[C@H](C)[C@H](OC)COC(=O)[C@@H](C)NC(=O)CC=C[C@@H]1C	0.664	-1.17 (inactive)	0.623 (inactive)	-0.498 (inactive)	-0.467 (inactive)	-1.22 (inactive)	0.124 (inactive)	-0.0133 (inactive)	0.379	0.0399
CON(C)C(=O)c1nnc2c(n1)[nH]c1ccccc12	-0.244	0.304 (inactive)	0.322 (inactive)	-0.306 (inactive)	0.131 (inactive)	-0.915 (inactive)	0.593 (inactive)	0.572 (inactive)	0.492	0.273
O=C1[C@H]2[C@H]3[C@H](O)[C@H](O)CC(=NOC[C@@H](O)COCc4ccco4)[C@@H]3CC[C@H]2C(=O)N1C1CCCCC1	-0.31	0.446 (inactive)	-0.226 (inactive)	-0.308 (inactive)	0.0457 (inactive)	0.153 (inactive)	0.326 (inactive)	0.132 (inactive)	-0.415	-0.28
